Source: PubChem
A selection: hits, their analogues and other compounds. The true share with any hit is near 3.2%.
LMNA splice mod = modulators of lamin A splicing. HeLa LMNA splicing GFP/RFP minigene ratio, 48 h. Potency, µM (titrated, usually from 46.1 µM), inactives show top-dose ratio change, negative = inhibition, most hits filed as inhibitors. actives 0.01% (n = 200,000); active = well fitted inhibition curve with a large enough effect in the signal ratio, with a control signal flat, not every such curve was filed as active; inconclusive = small, poorly fitted or top-dose-only effect, or effect the other way, or a change in a side signal; the % refers to the signal ratio; also: potency is read from the fitted curve at half-maximal effect; % is scaled to controls: 0 for no effect and ±100 for the full control effect
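S3 HeLa stable clones carrying a lamin A-EGFP splicing minigene plus DsRed2 were seeded at 600 cells/well in Opti-MEM with 2% FBS, pin-dosed and incubated 48 h at 37°C. Acumen cytometry (488 nm) gave the GFP/RFP total-intensity ratio.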
Tau fluor counter = counter-screen for tau fibril formation inhibitors | Potency, µM (highest dose often 57.7 µM), for the others: at the highest dose activity change, negative = decrease | tau K18 P301L Alexa594 fluorescence, heparin fibrillization | actives 0.93% (n = 280,000); also: potency is read from the fitted curve at half-maximal effect; % is scaled to controls: 0 for no effect and ±100 for the full control effect; nearly all actives have a fitted effect of over 55% in size
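Human K18 P301L tau (15 uM unlabeled plus 0.24 uM Alexa 594-labeled, final) in 100 mM sodium acetate pH 7 was mixed with compound and 20 uM heparin and incubated 6 hr at 37 C.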
Tau fibril ThT = tau fibrillization inhibition (ThT binding) | P10636 | recombinant tau K18 P301L (four-repeat tau fragment), heparin-induced fibrillization, ThT fluorescence | Potency, µM (top dose mostly 57.4 µM), for the others: at the highest dose activity, negative = inhibition, hits mostly inhibitors | actives 2.1% (n = 270,000) | AID 1460; also: potency is read from the fitted curve at half-maximal effect; % is scaled to controls: 0 for no effect and ±100 for the full control effect; nearly all actives have a fitted effect of over 55% in size
Target sequence (P10636 561-689 P618L limits assumed): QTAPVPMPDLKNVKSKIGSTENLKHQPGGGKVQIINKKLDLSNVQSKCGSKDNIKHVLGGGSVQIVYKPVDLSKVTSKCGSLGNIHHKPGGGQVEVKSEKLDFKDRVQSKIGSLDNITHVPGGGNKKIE
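Tau K18 P301L fragment (15 uM unlabeled plus 0.24 uM Alexa 594-labeled) in 100 mM sodium acetate pH 7 with compound, fibrillization induced by 20 uM heparin for 6 hr at 37 C. Thioflavin T (30 uM) added, fluorescence read after 1 hr (ex 450, em 510 nm).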
JMJD2E inh = JMJD2E (human) inhibition. B2RXH2. JMJD2E catalytic domain, FDH-coupled NADH fluorescence (FDH is formaldehyde dehydrogenase). Potency, µM (doses to about 57.1 µM), for inactives: at the top dose activity change, negative = inhibition, actives largely listed as inhibitors. actives 1.6% (n = 230,000). AID 2147; active = well fitted inhibition curve with a large enough effect, not every such curve was filed as active; inconclusive = small, poorly fitted or top-dose-only effect, or another doubt; inactive = no such curve, though single readings can be large or run the other way;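 also: potency is read from the fitted curve at half-maximal effect; 0% = wells with enzyme and -100% = buffer wells without enzyme; nearly all actives have a fitted effect of over 50% in size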
CBFb RUNX1 block = CBF-beta/RUNX1 interaction disruption; AlphaScreen CBFb-His/RUNX1-biotin binding, biochemical; Potency, µM (series often up to 59.8 µM), for inactives: at the top dose activity, negative = inhibition, most hits filed as inhibitors; 230,000 tested, under 10 active; Q01196+Q13951; also: % of control where 0% means no effect
Target sequence (Q01196 whole entry, looked up): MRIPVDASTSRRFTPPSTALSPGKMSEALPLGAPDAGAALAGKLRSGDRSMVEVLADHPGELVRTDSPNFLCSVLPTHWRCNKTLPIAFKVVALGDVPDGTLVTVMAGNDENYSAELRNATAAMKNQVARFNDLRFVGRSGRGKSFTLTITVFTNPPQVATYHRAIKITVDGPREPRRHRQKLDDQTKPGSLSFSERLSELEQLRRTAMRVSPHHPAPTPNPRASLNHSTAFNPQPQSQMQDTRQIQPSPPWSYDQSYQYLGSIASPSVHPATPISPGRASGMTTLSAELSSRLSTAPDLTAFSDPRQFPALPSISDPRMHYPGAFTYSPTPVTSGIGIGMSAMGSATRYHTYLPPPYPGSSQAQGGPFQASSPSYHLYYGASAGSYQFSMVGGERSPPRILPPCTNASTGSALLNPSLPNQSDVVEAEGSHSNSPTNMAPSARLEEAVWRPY
Target sequence (Q13951 whole entry, looked up): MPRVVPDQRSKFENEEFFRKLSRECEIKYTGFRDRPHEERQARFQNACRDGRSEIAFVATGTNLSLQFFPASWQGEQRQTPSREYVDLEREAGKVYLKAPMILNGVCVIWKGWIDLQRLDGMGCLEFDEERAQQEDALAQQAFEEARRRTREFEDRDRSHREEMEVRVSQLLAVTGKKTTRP
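Read-out: AlphaScreen. Format: His-CBF-beta with biotinylated RUNX1 (30 nM each) preincubated 20 min, compound 15 min, Ni-chelate plus streptavidin beads 90 min; room temperature throughout.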
Tau fibril FP = blocks human tau fibril formation measured by polarization; K18 P301L tau heparin fibrillization, Alexa594 FP, 6 h; Potency, µM (highest dose often 57.7 µM), without a hit: at the top dose activity, negative = inhibition, most hits filed as inhibitors; actives 0.39% (n = 280,000); AID 1468; also: potency is read from the fitted curve at half-maximal effect; % is scaled to controls: 0 for no effect and ±100 for the full control effect; nearly all actives have a fitted effect of over 55% in size
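Human tau K18 […] P301L fragment, 15 uM unlabeled plus 0.24 uM Alexa 594-labeled tau (final), with compound and 20 uM heparin in 100 mM sodium acetate pH 7; 6 hr at 37 C, then Alexa 594 FP read.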
An asterisk follows results filed as active; ! = repeats disagree; [ ] = remark or other dose. Unless noted, calls follow the shape of the dose curve; as a rule, active = well fitted curve in the direction sought with a large enough effect; inconclusive = small, poorly fitted or top-dose-only effect, or another doubt; inactive = no such curve, though single readings can be large; an effect the other way counts as inactive or inconclusive.

For CCOC(=O)C1CCN(C(=O)C2CCN(S(=O)(=O)c3c(C)noc3/C=C/c3ccc(C)cc3)CC2)CC1 the results were LMNA splice mod -2.9%[46 µM], Tau fluor counter -7.6%, Tau fibril ThT -19.9% and Tau fibril FP -1.3%.
`CCOc1ccccc1NC(=O)Cn1nc(N2CCN(c3ccccc3)CC2)ccc1=O` gave Tau fluor counter -13.0%, Tau fibril ThT inconclusive and Tau fibril FP 3.3%.
Screening COc1ccc(C)cc1NC(=O)CN(c1cc(C(F)(F)F)ccc1Cl)S(C)(=O)=O returned Tau fluor counter inconclusive, Tau fibril ThT -7.8% and Tau fibril FP -7.5%.
O=C1OCCC1N(C(=O)C1CC1)c1cccc(Cl)c1 (stereo unspecified) was read as CBFb RUNX1 block 1.5%.
`O=C1C(=O)c2ccc(-c3ccccc3)cc2-c2ccccc21` gave LMNA splice mod inconclusive, Tau fluor counter -17.7%, Tau fibril ThT 1.26µM*, JMJD2E inh -1.3%, CBFb RUNX1 block -16.3% and Tau fibril FP inconclusive.
For O=[N+]([O-])c1ccc(NC(=S)NCCc2ccc(Cl)cc2)cc1 the results were LMNA splice mod inconclusive, Tau fluor counter 7.94µM*[quencher], Tau fibril ThT inconclusive, JMJD2E inh -4.2%, CBFb RUNX1 block -4.1% and Tau fibril FP 12.6µM*.
`Cc1ccc(S(=O)(=O)N[C@@H]2COC(=O)C/C=C\[C@H](C)COC(=O)N[C@@H](C)C(=O)C/C=C\[C@H]2C)cc1` gave Tau fluor counter 4.2%[11.6 µM], Tau fibril ThT -1.5%[11.5 µM], CBFb RUNX1 block 19.0%[13.1 µM] and Tau fibril FP 6.5%[11.6 µM].
Screening O=C(Nc1cccc(C(F)(F)F)c1)c1cccnc1NCCc1ccccc1 returned LMNA splice mod inconclusive, Tau fluor counter inconclusive, Tau fibril ThT 1.2%, JMJD2E inh 6.4%, CBFb RUNX1 block -1.1% and Tau fibril FP 14.1µM*.
O=C(NCc1ccco1)c1ccc2c(c1)N(Cc1ccc(F)cc1)C(=O)c1ccccc1S2=O (stereo unspecified) was read as Tau fluor counter 4.9%, Tau fibril ThT 7.7% and Tau fibril FP -2.9%.
Screening CC1=NN(C(N)=S)C(=O)C1N=Nc1ccc(C)cc1C (stereo unspecified) returned LMNA splice mod 1.8%, Tau fluor counter inconclusive, Tau fibril ThT 3.16µM*, JMJD2E inh 2.6%, CBFb RUNX1 block -15.9% and Tau fibril FP 1.2%.
For O=c1cc(-c2ccccc2Cl)oc2ccc([N+](=O)[O-])c(O)c12 the results were LMNA splice mod inconclusive, Tau fluor counter -17.9%[81.3 µM], Tau fibril ThT 11.2µM*, JMJD2E inh inconclusive, CBFb RUNX1 block -7.1%[89.1 µM] and Tau fibril FP -2.6%[81.3 µM].
Screening O=C(O)CSCC(=O)Nc1cc(C(F)(F)F)ccc1Cl returned LMNA splice mod 11.2%, Tau fluor counter 1.7%, Tau fibril ThT -1.3%, JMJD2E inh -7.4%, CBFb RUNX1 block 13.3% and Tau fibril FP -1.3%.
`CC1CC(=O)c2c(cc3c(-c4c(O)cc(O)c5c(O)c6c(cc45)OC(C)CC6=O)c(O)cc(O)c3c2O)O1` (stereo unspecified) gave Tau fluor counter inconclusive, Tau fibril ThT inconclusive, JMJD2E inh 8.91µM*, CBFb RUNX1 block inconclusive and Tau fibril FP inconclusive.
Screening Cc1ccc(NC(=O)c2ccc(-n3cccn3)c([N+](=O)[O-])c2)cc1 returned LMNA splice mod 7.0%, Tau fluor counter -19.0%, Tau fibril ThT inconclusive, JMJD2E inh 5.3%, CBFb RUNX1 block 2.0% and Tau fibril FP -3.8%.
`CCc1n[nH]c(=S)n1/N=C/c1cc(OC)cc([N+](=O)[O-])c1O` gave Tau fluor counter -27.8%, Tau fibril ThT 5.01µM*, JMJD2E inh 2.2%, CBFb RUNX1 block inconclusive and Tau fibril FP -16.1%.
Cc1cc(/C=C\c2nc(O)c([N+](=O)[O-])c(=O)[nH]2)c(C)n1-c1ccccc1 was read as Tau fluor counter -9.1%, Tau fibril ThT inconclusive, JMJD2E inh -10.5%, CBFb RUNX1 block -26.5% and Tau fibril FP 3.2%.
Screening NC(=O)c1cccc(N=Cc2cc(Cl)cc(Cl)c2O)c1 returned Tau fluor counter 3.7%, Tau fibril ThT 0.9%, JMJD2E inh -9.4%, CBFb RUNX1 block 4.8% and Tau fibril FP 10.9%.
`CC(C)C(N)C(=O)NC(Cc1c[nH]c2ccccc12)C(=O)O` (stereo unspecified) gave LMNA splice mod -5.9%, Tau fluor counter 4.7%, Tau fibril ThT 3.3%, JMJD2E inh 0.9% and Tau fibril FP 7.0%.
Cc1cc(O)c(C(C)C)cc1N=Cc1ccccc1O was read as Tau fluor counter inconclusive, Tau fibril ThT 3.55µM*, JMJD2E inh -31.1%, CBFb RUNX1 block -2.8% and Tau fibril FP 8.91µM*.
For CCOc1ccc(CCNC(=O)c2ccc3[nH]c(C)c(C)c3c2)cc1 the results were Tau fluor counter 25.1µM*[quencher], Tau fibril ThT inconclusive and Tau fibril FP 15.7%.
`Cc1cc(C(=O)CSc2nnnn2-c2ccc(O)cc2)c(C)n1Cc1ccc2c(c1)OCO2` gave LMNA splice mod inconclusive, Tau fluor counter 7.94µM*[quencher], Tau fibril ThT -17.2%, JMJD2E inh -5.0%, CBFb RUNX1 block -22.7% and Tau fibril FP 11.2µM*.
Cc1ccccc1-c1nc(CS(=O)(=O)CC(=O)NCC(C)c2ccccc2)c(C)o1 (stereo unspecified) was read as Tau fluor counter -12.1%, Tau fibril ThT -13.6% and Tau fibril FP 7.7%.
`COCc1cc(C)nc2sc(C(=O)Nc3cc(C)ccc3F)c(N)c12` gave Tau fluor counter -27.5%, Tau fibril ThT -17.0% and Tau fibril FP -2.0%.
`CC(=O)Nc1ccc(C)cc1-c1nc2ccccc2n(Cc2cccc(Br)c2)c1=O` gave Tau fluor counter 0.7%, Tau fibril ThT 3.0% and Tau fibril FP -0.4%.
CC(=O)NC1=C(NC2CCS(=O)(=O)C2)C(=O)c2ccccc2C1=O (stereo unspecified) was read as LMNA splice mod inconclusive, Tau fluor counter 8.1%, Tau fibril ThT 11.9%, JMJD2E inh 7.7%, CBFb RUNX1 block 3.4% and Tau fibril FP 6.6%.
`O=C(N/N=C/c1ccc([N+](=O)[O-])o1)c1cc2ccccc2o1` gave Tau fluor counter -23.5%, JMJD2E inh 3.6%, CBFb RUNX1 block -13.4% and Tau fibril FP 4.2%.
For Cc1ccc(-c2[nH][nH]c(=O)c(=O)c2N=Nc2ccccc2)cc1 the results were Tau fluor counter -11.4%, JMJD2E inh -28.5%, CBFb RUNX1 block 10.0% and Tau fibril FP 4.5%.
`Cc1ccc(C2CC(=O)N3CN(c4ccc(Br)cc4)CSC3=C2C#N)o1` (stereo unspecified) gave LMNA splice mod inconclusive, Tau fluor counter -4.5%, Tau fibril ThT inconclusive, JMJD2E inh -1.8%, CBFb RUNX1 block -0.3% and Tau fibril FP inconclusive.
